Assay results as given in PubChem BioAssay (NCATS).
Results filed as inconclusive are left out. Activity calls are given as the source filed them. The call rests on the fitted dose curve; in most records, active means well fitted cell-killing curve with a large enough effect; inconclusive means small, poorly fitted or top-dose-only effect, or effect the other way; inactive means no such curve, though single readings can be large or run the other way.

experiment: Quantitative High-Throughput drug screen in 47 multiple myeloma cell lines against the NCATS MIPE library collection: KMS11_JCRBsus cell viability assay (AID 1919873); conditions: KMS11 myeloma viability, CellTiter-Glo ATP luminescence, 48 h; series mostly up to 45.8 µM; viability (% of control): at the top concentration; further: nearly all actives have a fitted effect of over 50% in size
Source text: PI: Beverly A. Mock Ph.D.
Laboratory of Cancer Biology and Genetics,
Center for Cancer Research, National Cancer Institute,
National Institute of Health, Bethesda, Maryland
Drug resistance and disease progression are common in multiple myeloma (MM) patients, underscoring the need for new therapeutic combinations. […] We hypothesized that effective combinations would reduce MYC expression and enhance p16 activity. […] These preclinical data identify potentially useful drug combinations for evaluation in drug-resistant MM and reveal potential mechanisms of combined drug sensitivity.
Described herein is the primary MIPE qHTS used to cherrypick compounds. Validated compounds were then further tested for potential synergistic activiy.
[1] Peat TJ, Gaikwad SM, Dubois W, Gyabaah-Kessie N, Zhang S, Gorjifard S, Phyo Z, Andres M, Hughitt VK, Simpson RM, Miller MA, Girvin AT, Taylor A, Williams D, D'Antonio N, Zhang Y, Rajagopalan A, Flietner E, Wilson K, Zhang X, Shinn P, Klumpp-Thomas C, McKnight C, Itkin Z, Chen L, Kazandijian D, Zhang J, Michalowski AM, Simmons JK, Keats J, Thomas CJ, Mock BA. Drug combinations identified by high-throughput screening promote cell cycle transition and upregulate Smad pathways in myeloma. Cancer Lett. 2023 Aug 1;568:216284. doi: 10.1016/j.canlet.2023.216284. Epub 2023 Jun 24. PMID: 37356470; PMCID: PMC10408729.
SEQUENCE No. (e.g., 1, 2, 3, etc.); […] (e.g., Cells, Incubation, Reagent, etc.); VALUE and DESCRIPTION.
1; Cells; 5 uL; white, solid bottom 1536-well Greiner assay plate.
2; Compounds; 23 nL; Kalypsis pin tool (Wako USA) equipped with a 1536-well pin head to transfer to the assay plates.
3; Incubation; 48 hours; 37C incubation.
4; Reagent;5uL; CellTiter Glo (Promega).
5; Detector; 425V; Luminescence; Viewlux PerkinElmer.
NOTES (numbers refer to Sequence numbers above)
1. The cell-based screening methods employed in this study were like those previously published. Briefly, the corresponding myeloma cell lines were screened in 1,536-well plates with 500 cells, 5-uL per well for inhibition of cell viability (assessed by measuring ATP levels with CellTiterGlo).
2. NCATS MIPE 4.0 library of approved and investigational drugs were added using the Kalypsis pin tool. Wells treated with DMSO only for 100% viability and media only for 0% viability were used as controls.
3. The assay plates were covered and incubated for 48 hours in a 37C, 5% CO2 incubator with controlled humidity.
4. After 48 hours, CellTilter-GloTM luminescent substrate mix (Promega) reagent was added to the assay plate and plates we incubated for 5 min at room temperature.
5. Signal was measured as median relative luminescence units on a ViewLux (PerkinElmer) multiplate reader.
[1] Heske CM, Davis MI, Baumgart JT, Wilson K, Gormally MV, Chen L, Zhang X, Ceribelli M, Duveau DY, Guha R, Ferrer M, Arnaldez FI, Ji J, Tran HL, Zhang Y, Mendoza A, Helman LJ, Thomas CJ. Matrix Screen Identifies Synergistic Combination of PARP Inhibitors and Nicotinamide Phosphoribosyltransferase (NAMPT) Inhibitors in Ewing Sarcoma. Clin Cancer Res. 2017 Dec 1;23(23):7301-7311. doi: 10.1158/1078-0432.CCR-17-1121. Epub 2017 Sep 12. PMID: 28899971; PMCID: PMC6636827.
Potency means the concentration at half of the fitted maximal effect.

Compound	Potency	viability (% of control)
Cc1cnc(Nc2ccc(CN3CCOCC3)cc2)nc1Nc1cccc(S(=O)(=O)NC(C)(C)C)c1	1180 nM (active)	
COc1cc(C=CC(=O)CC(=O)C=Cc2ccc(O)c(OC)c2)ccc1O	8550 nM (active)	
C=CC(=O)Nc1cccc(Nc2nc(NC3CCC(N(C)C)CC3)nc3c2ncn3C(C)C)c1 (stereo not given)	372 nM (active)	
O=C(NNC(=O)c1ccc(CNS(=O)(=O)c2ccc(F)c(Cl)c2)cc1)c1ccccc1		98% (inactive)
O=c1[nH]c(=O)n([C@H]2C[C@@H](O)[C@@H](CO)O2)cc1F	526 nM (active)	
C[C@H]1O[C@H](O[C@H]2[C@H](O)[C@@H](O)[C@@H](O[C@H]3[C@H](O)[C@@H](O)C(O)O[C@H]3CO)O[C@H]2CO)[C@H](O)[C@@H](O)[C@H]1N[C@H]1C=C(CO)[C@@H](O)[C@H](O)[C@@H]1O (stereo not given in full)		108% (inactive)
CC(C)C[C@H](NC(=O)[C@@H](NC(=O)c1cccc(-c2ccccc2)n1)[C@@H](C)O)B(O)O	13.2 nM (active)	
COc1cc(C[C@@H](CO)[C@H](CO)Cc2ccc(O)c(OC)c2)ccc1O		111% (inactive)
NC1=N[C@H]2[C@H](CS[C@H]2CCCCC(=O)O)N1		112% [at 23.2 µM] (inactive)
CC(O)(C#Cc1ccc2c(c1)N(c1nc(N)ncc1Cl)CC2)c1nccs1 (stereo not given)	18700 nM (active)	
CCOc1cc2ncc(C#N)c(Nc3ccc(OCc4ccccn4)c(Cl)c3)c2cc1NC(=O)C=CCN(C)C	14800 nM (active)	
CC(C)N1[N]C(=C2C=c3cc(O)ccc3=N2)c2c(N)ncnc21	105 nM (active)	
Cc1ccc([N+](=O)[O-])cc1S(=O)(=O)N(C)N=Cc1cnc2ccc(Br)cn12	6.6 nM (active)	
Cc1cnc(Nc2ccc(N3CCN(C)CC3)cc2)nc1Nc1cccc(S(=O)(=O)NC(C)(C)C)c1	1320 nM (active)	
CC(C)n1cnc2c(NCCc3ccc(O)cc3)nc(-c3csc4ccccc34)nc21	18700 nM (active)	
COc1cc2c(Nc3ccc(Cl)c(Cl)c3F)ncnc2cc1OCC1C[C@@H]2CN(C)C[C@H]2C1	5900 nM (active)	
C[C@](Cc1c[nH]c2ccccc12)(NC(=O)OC1C2CC3CC(C2)CC1C3)C(=O)NC[C@H](NC(=O)CCC(=O)O)c1ccccc1 (stereo not given in full)		111% (inactive)
COc1cccc2c1C(=O)c1c(O)c3c(c(O)c1C2=O)C[C@@](O)(C(C)=O)C[C@H]3O[C@H]1C[C@H](N)[C@H](O)[C@H](C)O1	93.5 nM (active)	
C=C1C[C@@]2(O)O[C@@]3(C[C@H]2C(C)C)[C@H](C)CC[C@H]13		119% (inactive)
C[C@@H]1[C@H](C)CC[C@]2(C(=O)O)CC[C@]3(C)C(=CC[C@@H]4[C@@]5(C)C[C@@H](O)[C@H](O)[C@@](C)(CO)[C@H]5CC[C@]43C)[C@@H]12		134% (inactive)

Compound	Potency	viability (% of control)
c1coc(CNc2ncnc3nc[nH]c23)c1		109% (inactive)
CCOc1cc2c(c(F)c1OCC)C(=N)N(CC(=O)c1cc(N3CCOCC3)c(OC)c(C(C)(C)C)c1)C2	7430 nM (active)	
COc1ccc(C[C@@H](C)[C@@H](C)Cc2ccc(OC)c(OC)c2)cc1OC	132 nM (active)	
CC(=O)O[C@@]12CO[C@H]1C[C@H](O)[C@@]1(C)C(=O)[C@H](O)C3=C(C)[C@@H](OC(=O)C(O)[C@@H](NC(=O)OC(C)(C)C)c4ccccc4)C[C@@](O)([C@@H](OC(=O)c4ccccc4)[C@@H]21)C3(C)C (stereo not given in full)		9.83% (inactive)
CC(C)(O)Cn1c(NC(=O)c2ccc(-c3cn[nH]c3)s2)nc2cc(CN3CCOCC3)ccc21	743 nM (active)	
C[C@@H]1CC[C@@]2(OC1)OC1CC3C4CC=C5CC(O)CCC5(C)C4CCC3(C)C1[C@@H]2C (stereo not given in full)		103% (inactive)
CCc1ccc(C(=O)Nc2cc(CN3CCN(C)CC3)cc(C(F)(F)F)c2)cc1C#Cc1cnc2ccnn2c1	4690 nM (active)	
Nc1ccn(C2CO[C@H](CO)O2)c(=O)n1 (stereo not given in full)		103% (inactive)
C[C@H](NCc1ccc(OCc2cccc(F)c2)cc1)C(N)=O	7430 nM (active)	
N[C@H]1CN(c2c(F)cc3c(=O)c(C(=O)O)cn(C4C[C@@H]4F)c3c2Cl)CC12CC2 (stereo not given in full)		87.6% (inactive)
O=C(C=CC#Cc1cccc(NS(=O)(=O)c2ccccc2)c1)NO	662 nM (active)	
O=C(O)[C@H](CC(=O)N1C[C@@H]2CCCC[C@H]2C1)Cc1ccccc1		108% (inactive)
O=C1NCCc2[nH]c(-c3ccncc3)cc21	5260 nM (active)	
COc1cc([C@@H]2c3cc4c(cc3[C@@H](O[C@@H]3O[C@@H]5CO[C@@H](c6cccs6)O[C@@H]5[C@H](O)[C@@H]3O)[C@H]3COC(=O)[C@H]23)OCO4)cc(OC)c1O	1320 nM (active)	
O=c1ccn([C@@H]2O[C@H](CO)[C@H](O)[C@@H]2F)c(=O)[nH]1		116% (inactive)
Cc1cc(C(=O)NOCCO)c(Nc2ccc(I)cc2F)n(C)c1=O		95.2% (inactive)
CC(=O)O[C@H]1C[C@@H]2CC[C@H]3[C@H]4C[C@H]([N+]5(C)CCCCC5)[C@@H](OC(C)=O)[C@@]4(C)CC[C@@H]3[C@@]2(C)C[C@H]1N1CCCCC1		113% (inactive)
COC(=O)[C@@H]1CC2=CC(=O)CC[C@]2(C)[C@@]23O[C@@H]2C[C@@]2(C)[C@H](CC[C@@]24CCC(=O)O4)[C@@H]13		127% (inactive)
C=CC(=O)Nc1cc(NC(=O)c2ccc(C)c(NC(=O)c3ccno3)c2)cc(C(F)(F)F)c1	11800 nM (active)	
CC(=O)C1=C(O)C=C2Oc3c(C(C)=O)c(O)c(C)c(O)c3C2(C)C1=O (stereo not given)		92.8% (inactive)
